Structures are written as SMILES. The source made the active and inactive calls. The calls were made as follows: active = hit-call score of the fitted dose curve at least 0.9, where 1 is the maximum; inactive = score below 0.9.

Here are results for 40 compounds from PubChem BioAssay (EPA / NIEHS).

Read-out in this experiment: Monocyte Chemoattractant Protein-1 (MCP1), CCL2 (gene 6347)
The experiment in a line: BSK_3C_MCP1: BioMAP Diversity Plus: 3C Assay for Monocyte Chemoattractant Protein-1 (MCP1) Biomarker Activity (AID 2283017). To be noted: primary human endothelial cells (HUVEC); actives raise or lower the signal. On the procedure: BSK_3C is a cell-based, multiplexed-readout assay that uses umbilical vein endothelium, a human vascular primary cell, with measurements taken at 24 hours after chemical dosing in a 96-well plate.BSK_3C_MCP1 is an assay component measured in the BSK_3C assay. It measures MCP-1 antibody related to regulation of gene expression using ELISA technology.Data from the assay component BSK_3C_MCP1 was analyzed into 1 assay endpoint. This assay endpoint, BSK_3C_MCP1, was analyzed with bidirectional fitting relative to DMSO as the negative control and baseline of activity. Using a type of binding reporter, gain or loss-of-signal activity can be used to understand changes in the signaling as they relate to the gene CCL2. Furthermore, this assay endpoint can be referred to as a primary readout, because this assay has produced multiple assay endpoints where this one serves a signaling function. To generalize the intended target to other relatable targets, this assay endpoint is annotated to the cytokine intended target family, where the subfamily is chemotactic factor.
The levels of cell surface (or secreted, indicated by the prefix "s") biomarker endpoints were measured by ELISA. Overt cytotoxicity to cells in confluent adherent cultures (all systems other than the BT system) was assessed by measuring total protein levels using sulforhodamine B (SRB) staining in parallel cultures at the time of biomarker measurements, indicated as SRB endpoints. For proliferation assays for adherent cell types, individual cell types are cultured at sub-confluence and relative cell numbers quantified by SRB staining at time points optimized for each system (48 h: 3C and CASM3C systems; 72 h: BT and HDF3CGF systems; 96 h: SAg system). SRB was performed by staining cells with 0.1% SRB after fixation with 10% TCA and reading wells at 560 nm.Viability and proliferation of PBMC (T cells) was quantified by Alamar Blue reduction for the SAg and BT systems. For PBMC viability (referred to as PBMC Cytotoxicity within the assay endpoint names), cells were plated (75,000/well in a 96-well plate) and then chemical samples added for 1 h before addition of activators, SEB and TSST-1 (20 ng/mL final concentration each). Cells were incubated for 90 h. Then, Alamar Blue (20 uL/well) (Invitrogen, Cat DAL1100) was added for 6 h, and the plates were read with a fluorescence microplate reader at 546/580 nm (excitation/emission). For PBMC proliferation, cells were plated and activated as above but incubated for only 16 h prior to addition of Alamar Blue. Plates were read after 6 h.
Turning to `CN(C)C(=S)S`, the outcome was inactive.

On to `CCOC(=O)CCN(SN(C)C(=O)Oc1cccc2c1OC(C)(C)C2)C(C)C`, for which the AC50 is 27.1 µM (active). Regarding `c1ccc(-c2cccc(-c3ccccc3)c2)cc1`, the AC50 is 12.4 µM (active).

As to `CCOC(=O)C(SP(=S)(OC)OC)c1ccccc1` (stereo not given), the concentration at half-maximal activity (AC50) was 3.97 µM (active). The same measure, in the same setting: for `[Cl][Sn]([c]1ccccc1)([c]1ccccc1)[c]1ccccc1` the value was 0.292 µM (active). For `O=c1oc2ccccc2c(O)c1C(CC(O)c1ccc(-c2ccc(Br)cc2)cc1)c1ccccc1` (stereo not given), the concentration at half-maximal activity (AC50) is 10.5 µM (active). As to `CCOP(=S)(OCC)OP(=S)(OCC)OCC`, the AC50 was 26.5 µM (active). Regarding `NC(=O)CCl`, the outcome was inactive.

Turning to `C=CC(Cl)CCl` (stereo not given), the outcome was inactive. For the compound `Cc1cc(Cl)ccc1OC(C)C(=O)O` (stereo not given), the outcome was inactive. Turning to `CCN(CC)C(=O)C(Cl)=C(C)OP(=O)(OC)OC`, the result was inactive. Same read-out and setting: for `CC(C=O)Cc1ccc2c(c1)OCO2` (stereo not given) the value was “inactive”.

Turning to `Clc1cccc(Cl)c1Cl`, the result was inactive. On to `O=[N+]([O-])c1ccc(Nc2ccccc2)cc1`, for which the outcome was inactive. In the case of `O=C(O)C1(c2ccc3c(c2)OC[C@H](Cc2ccc(-c4ccccc4)cc2)[C@H]3O)CCCC1`, the AC50 was 23.6 µM (active). For the compound `CC(C)O.CC(C)O.OCCN(CCO)CCO.OCCN(CCO)CCO.[Ti]`, the result was inactive. As to `Nc1c(Oc2ccccc2)cc(O)c2c1C(=O)c1ccccc1C2=O`, the result was inactive. Still for that read-out and setting: as for `OC(Cc1ccccc1Cl)(Cn1[nH]cnc1=S)C1(Cl)CC1` (stereo not given), the entry is “inactive”.

On to `N#Cc1cccnc1`, for which the result was inactive.

As for `CC1(C)[C@H](C(=O)O[C@H](C#N)c2cccc(Oc3ccccc3)c2)[C@@H]1/C=C(\Cl)C(F)(F)F`, the outcome was inactive. For `Cc1ccc2nc3sc(=O)sc3nc2c1`, the AC50 is 7.34 µM (active). As to `Nc1ccc(N)cc1`, the outcome was inactive. Still for that read-out and setting: for `O=C(Cc1ccccc1)OCCc1ccccc1` the value was “inactive”.

In the case of `C#CCOC(=O)/C=C(C)/C=C/CC(C)CCCC(C)C` (stereo not given), the half-maximal activity concentration (AC50) is 36.8 µM (active). In the case of `Oc1c(Br)cc(Br)cc1Br`, the half-maximal activity concentration (AC50) was 32.9 µM (active). As to `O=C(N[C@H]1CN2CCC1CC2)c1ccc2c(c1)OCCO2`, the result was inactive. In the case of `OCCCCO`, the result was inactive. Turning to `CC(C)=CC1C(C(=O)OCc2cccc(Oc3ccccc3)c2)C1(C)C` (stereo not given), the result was inactive. For `O=S(=O)(C(Cl)(Cl)Cl)C(Cl)(Cl)Cl`, the half-maximal activity concentration (AC50) was 1.9 µM (active). Take `CCCCOC(=O)COC(=O)c1ccccc1C(=O)OCCCC`: the outcome was inactive. Consider `O=C1C=CC(=O)c2ccccc21`, for which the AC50 is 3.04 µM (active). For `c1ccc2sc(SNC3CCCCC3)nc2c1`, the outcome was inactive. The same measure, in the same setting: for `OC(Cc1ccccc1Cl)(Cn1cncn1)C1(Cl)CC1` (stereo not given) the value was “inactive”. The same measure, in the same setting: for `O=C(CCl)NCO` the value was “inactive”; for `OCCN(CCO)CCO`, “inactive”; for `Cc1cccc(OP(=O)(Oc2cccc(C)c2)Oc2cccc(C)c2)c1`, “inactive”. In the case of `O=S(=O)(c1ccc(Cl)cc1)c1cc(Cl)c(Cl)cc1Cl`, the concentration at half-maximal activity (AC50) is 20 µM (active).

As for `Cc1ccccc1OP(=O)(Oc1ccccc1C)Oc1ccccc1C`, the AC50 was 10.2 µM (active). Consider `Oc1cccc(-c2ccccc2)c1`, for which the AC50 is 30.6 µM (active). The same measure, in the same setting: as for `Cc1ccc(OP(=O)(Oc2ccc(C)cc2C)Oc2ccc(C)cc2C)c(C)c1`, the figure is 20 µM (active).

The AC50 is the midpoint of the concentration-response curve, whichever way the signal moves.
